Laboratory results from PubChem BioAssay AID1359 (The Scripps Research Institute Molecular Screening Center, 2008).
Among all 220,000 compounds or so, about 970 (0.44%) were called active. Rule as the data show it: active = activation above about 27%; inactive = the rest. Many of the other results were omitted from the sample, so actives are more common in it than they were.

Molecular target: Neuropeptide Y receptor type 2 (Homo sapiens) (UniProt P49146)
Test: NPY-Y2 potentiators or agonists, primary screen, cell-based (AID 1359);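 also: cells stimulated with NPY near EC25 plus isoproterenol at EC100; 0% = vehicle plus submaximal agonist and 100% = vehicle plus saturating agonist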
Conditions: cells expressing NPY-Y2, potentiator/agonist read-out; at 3.6 µM; stronger effect = higher value

Neuropeptide Y receptor type 2 (Homo sapiens), sequence (P49146 whole entry, looked up): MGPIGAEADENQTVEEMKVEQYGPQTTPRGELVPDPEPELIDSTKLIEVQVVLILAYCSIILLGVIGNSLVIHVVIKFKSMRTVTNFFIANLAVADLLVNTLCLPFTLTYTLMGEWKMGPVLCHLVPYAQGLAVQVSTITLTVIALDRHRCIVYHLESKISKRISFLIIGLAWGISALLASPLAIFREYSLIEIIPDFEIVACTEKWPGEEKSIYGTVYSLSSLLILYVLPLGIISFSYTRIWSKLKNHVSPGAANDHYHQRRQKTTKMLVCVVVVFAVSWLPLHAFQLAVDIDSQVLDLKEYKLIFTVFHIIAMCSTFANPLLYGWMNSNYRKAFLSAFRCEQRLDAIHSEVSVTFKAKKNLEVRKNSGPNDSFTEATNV

Row | SMILES | activation
1 | C/C(=N/NC(=O)c1ccn(C)n1)c1ccncc1 | 9.5% (inactive)
2 | CC(=O)N(CCCN(C)C)c1nc2ccc(C)cc2s1 | -1.74% (inactive)
3 | CCCN(CC(=O)Nc1ccccc1C)C(=O)c1cc(=O)[nH]c2ccccc12 | -12.5% (inactive)
4 | Cc1cccn2c(CN(C)C3CCCc4ccccc43)c(C(=O)N3CCOCC3)nc12 (stereo unspecified) | -13.5% (inactive)
5 | COc1ccccc1OCCNC(=O)c1cc([N+](=O)[O-])cc([N+](=O)[O-])c1 | -7.14% (inactive)
6 | C/C(=N\NS(=O)(=O)c1ccc(Br)cc1)c1cccs1 | 2.42% (inactive)
7 | COc1cc([N+](=O)[O-])ccc1NC(=S)N1CCN(c2ccccn2)CC1 | -7.19% (inactive)
8 | Cc1cccc(C)c1Nc1c(-c2ccccc2O)nc2ncccn12 | 56.5% (active)
9 | CCOc1ccc(NC(=O)c2ccccc2NS(C)(=O)=O)cc1 | 2.32% (inactive)
10 | Cc1c(Cl)cccc1NC(=O)CSc1ccc(-c2cccnc2)nn1 | 2.4% (inactive)
11 | C/C=C/C=C/C(=O)OCC(=O)Nc1ccc(Cl)cc1 | -15.7% (inactive)
12 | CCOC(=O)c1sc2nc(C)[nH]c(=O)c2c1C | -3.44% (inactive)
13 | NC(=O)C1(N2CCCCC2)CCN(C(=S)Nc2ccc(Cl)cc2)CC1 | 4.89% (inactive)
14 | Cc1c(C(=O)NCCCc2ccccc2)cccc1[N+](=O)[O-] | 2.52% (inactive)
15 | Cc1ccc(NC(=O)O/N=C/c2cccc([N+](=O)[O-])c2)cc1 | -2.02% (inactive)
16 | Cc1ccccc1-n1nnc2c(=O)oc3ccccc3c21 | 32.7% (active)
17 | CN(C)CCCSc1ccccc1NC(=O)/C=C/c1ccccc1 | -11.2% (inactive)
18 | Cc1ccc(-c2c[n+](=O)c3c(n2[O-])CCC3)cc1 | -8.75% (inactive)
19 | COc1ccc(CC(=O)NCc2nnc(SCC(=O)Nc3ncc(C)s3)n2C)cc1 | -1.91% (inactive)
20 | COC(=O)c1ccc(COc2ccc(/C=N/NC(=O)C(=O)Nc3ccc(OC)cc3)cc2OC)o1 | -3.63% (inactive)
21 | O=c1cc(N2CCN(Cc3ccccc3)CC2)c(-c2ccccc2)n[nH]1 | 12.9% (inactive)

Row | SMILES | activation
22 | O=C(NC(Cc1c[nH]c2ccccc12)C(=O)N/N=C/c1ccc(Br)cc1)c1cccs1 (stereo unspecified) | 17.2% (inactive)
23 | Cc1cccc(C)c1NC(=O)C1(C)c2cccc[n+]2CC(=O)N1Cc1cccs1 (stereo unspecified) | -2.7% (inactive)
24 | CN(C)S(=O)(=O)c1ccc(NC(=O)COC(=O)Cn2[nH]c(=O)c3ccccc3c2=O)cc1 | -2.17% (inactive)
25 | Cc1ccccc1/[N+]([O-])=C/c1ccncc1 | -7.27% (inactive)
26 | COc1ccc2c(c1)c1ncn(Cc3ccccn3)c(=O)c1n2C | -3.5% (inactive)
27 | CC(=O)c1c(C)[nH]c(C(=O)COC(=O)c2cccc(S(=O)(=O)N(C)c3ccccc3)c2)c1C | 10.4% (inactive)
28 | CCN(CC)CC(=O)c1c[nH]c2ccc(OC)cc12 | 0.4% (inactive)
29 | COc1ccc(/C(C)=N/Nc2cc(C(F)(F)F)ccc2Cl)c(OC)c1 | -10.5% (inactive)
30 | Cc1cc(C(=O)N/N=C/c2ccc(O)c([N+](=O)[O-])c2)c(C)n1-c1ccc(F)cc1 | 3.14% (inactive)
31 | Cc1noc(COc2ccccc2OCC(O)CNC(C)(C)C)n1 (stereo unspecified) | 102% (active)
32 | C[n+]1ccc(/C=C/c2c[nH]c3ccccc23)cc1 | 3.07% (inactive)
33 | CCCCc1cc2c(s1)CCCC/C2=N/O | 5.62% (inactive)
34 | Cc1c(S(=O)(=O)NCc2ccccc2)c(=O)n(C)c(=O)n1C | -20.2% (inactive)
35 | Nc1c(-c2cccc(Cl)c2)cnn1-c1cccc([N+](=O)[O-])c1 | 43.3% (active)
36 | COc1ccc(C2c3c(C)nn(-c4ccccc4)c3NC(=O)N2c2ccccc2)cc1 (stereo unspecified) | 11.1% (inactive)
37 | CSCC(=O)N1CCCC(C(=O)c2cc(F)ccc2F)C1 (stereo unspecified) | 0.81% (inactive)
38 | CN(C)S(=O)(=O)c1ccc(NC(=O)COC(=O)c2n[nH]c3ccccc23)cc1 | 32.2% (active)
39 | COc1cccc2sc(N(CCCN(C)C)C(=O)C(c3ccccc3)c3ccccc3)nc12 | 95.6% (active)
40 | CC(O)CNCCOc1cccc(Oc2ccccc2)c1 (stereo unspecified) | -22.6% (inactive)
41 | Cc1nc2ccccc2c(C)c1C(=O)c1ccc(F)cc1 | -11.5% (inactive)
42 | COc1cccc(CNn2cn[nH]c2=S)c1OCc1ccccc1 | 2.42% (inactive)

Row | SMILES | activation
43 | COc1cc(NC(=O)c2cccnc2SC)cc(OC)c1 | 6.08% (inactive)
44 | Cc1ccc(CNC(=O)Cn2c(=O)c3sccc3n(Cc3cccc([N+](=O)[O-])c3)c2=O)cc1 | 5.29% (inactive)
45 | CC1CN(/C=C/C(=O)C(F)(F)F)CC(C)O1 (stereo unspecified) | -5.05% (inactive)
46 | COC(=O)c1ccc(NC(=O)Nc2ccc(C)cc2)cc1 | 99.2% (active)
47 | CC(C)NC(=O)NNc1c(Cl)cncc1Cl | -6.55% (inactive)
48 | O=C(Cn1nnc(N2CCCCC2)n1)c1ccc(Cl)c(Cl)c1 | 19% (inactive)
49 | CS(=O)(=O)NCc1ccc(C(=O)NCc2ccccc2)cc1 | 10.7% (inactive)
50 | CC(=O)OC(C(=O)NCCc1ccccc1)c1cccnc1 (stereo unspecified) | -16.8% (inactive)
51 | CC(=O)NCC(O)c1ccc([N+](=O)[O-])cc1 (stereo unspecified) | 7.64% (inactive)
52 | N/C(=N\S(=O)(=O)c1cc(C(F)(F)F)cc(C(F)(F)F)c1)c1cccs1 | 46% (active)
53 | CC(C)(C)n1ncc2c(=O)n(Cc3ccc(Cl)cc3)cnc21 | -23.4% (inactive)
54 | OC(COc1cccc2ccccc12)CN1CCN(c2ccccn2)CC1 (stereo unspecified) | 58.3% (active)
55 | O=C(Nc1ccc(Cl)cn1)c1ccc2c(c1)OCCO2 | -8.32% (inactive)
56 | O=C(Nc1ccccc1)N1CCN(C2c3ccccc3-c3ccccc32)CC1 | -13.1% (inactive)
57 | OC(COCC1COc2ccccc2O1)CN1CCN(c2ccc(F)cc2)CC1 (stereo unspecified) | 80.4% (active)
58 | O=c1c2c3c(sc2n(CCN2CCCC2)c(=O)n1Cc1ccccc1)CCCCC3 | -17.9% (inactive)
59 | O=C(COC(=O)c1ccc[nH]c1=O)Nc1ccc2c(c1)OC(F)(F)O2 | -11.7% (inactive)
60 | Cc1ccc(NC(=O)C(=O)NCc2ccc(/C=N/NC(=O)c3c(C)nc4cc(C)ccn34)o2)cc1 | 12.4% (inactive)
61 | O=C(CN1CCN(Cc2ccccc2)CC1)NC(c1ccccc1)c1ccccc1 | -14% (inactive)
